tim23-1 inh: growth inhibitors of tim23-1 mutant yeast, primary screen, luminescence, uHTS | AID 463212, 2010 | 330,000 tested, 1.3% active | S. cerevisiae tim23-1 growth, BacTiter-Glo luminescence, 24 h | inhibition, % at 20 µM;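 active = growth inhibition of the mutant yeast at or above 50%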;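 note: temperature-sensitive mutant grown at 25 °C; plate controls were DMSO-treated mutant yeast for no effect and medium wells lacking yeast for full effect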
tim10-1 inh: growth inhibitors of tim10-1 mutant yeast, primary screen, luminescence, uHTS; S. cerevisiae tim10-1 ts strain growth, BacTiter-Glo, 24 h; inhibition, % at 20 µM; 330,000 tested, 2.2% active; AID 463190, 2010;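 active = inhibition of at least 40%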;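 note: mutant grown at 25 °C; 0% = DMSO wells with yeast and 100% = wells holding no yeast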
Mot1-301 SUMO: yeast Mot1-301 growth rescue at high temperature, primary screen, SUMOylation pathway inhibitor project, S. cerevisiae, ATP luminescence, 38.5C | S. cerevisiae Mot1-301 growth rescue; percent above DMSO median, 100 means doubled | growth rescue, % at 18.8 µM | 320,000 tested, 1% active | AID 2716, 2010;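 active = every valid replicate shows activation above 250% relative to neutral control wells; inactive = the rest, any valid replicate at or below 250%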;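 note: OY570 slx delta 5 strain wells were the positive control but not used for scaling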
TIM10 inh: growth inhibitors of isogenic TIM10 control yeast, primary screen, counter-screen for tim10-1 yeast inhibitor project, luminescence, uHTS; 330,000 tested, 1.4% active; inhibition, % at 10 µM; AID 463195, 2010; S. cerevisiae TIM10 strain growth, BacTiter-Glo luminescence, 24 h;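 active = inhibition of 40% or more at the single tested concentration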;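 note: wild-type TIM10 isogenic control strain grown at permissive 25 °C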
PfHsp90 yeast 2: growth inhibition of PfHsp90-expressing yeast, primary screen, antimalarial PfHsp90 inhibitor project, S. cerevisiae, BacTiter-Glo luminescence, single point, set 2; AID 504621, 2011; 310,000 tested, 0.32% active; BacTiter-Glo ATP, 48 h; yeast lacking PDR1 and PDR3 efflux regulators; inhibition, % at 9.4 µM;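 active = every replicate shows inhibition above about 80%, whatever the replicate mean, limit read from the data; inconclusive = mean inhibition reaches the set limit but some replicate falls short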;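 note: 0% = DMSO neutral controls and 100% = 20 µM radicicol positive controls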
tim10-1 conf: growth inhibitors of tim10-1 mutant yeast, confirmation, single concentration, luminescence, S. cerevisiae. shares compounds with tim10-1 inh. S. cerevisiae tim10-1 ts strain growth, BacTiter-Glo, 24 h. inhibition, % at 20 µM. 7,400 tested, 56% active;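 active = inhibition of yeast growth at or above a set limit in either of two repeat tests at 20 µM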;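 note: tim10-1 mutant grown at permissive 25 °C to find synthetic lethal compounds; 0% = DMSO yeast wells and 100% = medium wells without yeast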
The depositor's hits bear a star; ? = inconclusive; / = not tested or not shown. Rows were chosen to be rich in hits. Some 4.4% of all compounds tested hit in one or more screens of this group.

SMILES	tim23-1 inh	tim10-1 inh	Mot1-301 SUMO	TIM10 inh	PfHsp90 yeast 2	tim10-1 conf
COC(=O)[C@H](C)N1C/C=C\COc2c(Cl)cc(Cl)cc2S1(=O)=O	42.9	26.1	/	-6.8	0.2	/
Cc1cccc(C(=O)NCC(=O)OCc2nnc(-c3ccccc3)o2)c1	-4.6	-11.4	3.0	0.1	17.7	/
COc1ccc(-c2cc(C(=O)Nc3ccccc3N3CCOCC3)c3ccccc3n2)cc1OC	14.2	42.0*	3.0	30.4	-20.3	25.4
COc1cccc2cc(C(=O)OC(C)C(=O)c3ccc(C)cc3)c(=O)oc12 (centres undefined)	30.6	14.3	245.8	7.6	-35.4	/
O=C(N/N=C/c1ccccc1)c1ccco1	14.6	-14.4	5.7	-2.0	18.7	/
CC(/C=C/c1cccc([N+](=O)[O-])c1)=N/NC(=O)c1cccnc1	25.9	40.2*	-16.0	9.6	5.9	20.6
Cc1cc2ncn(C(=O)c3c(-c4ccccc4)noc3C)c2cc1C	40.6	40.8*	18.4	33.8	-15.3	24.0
Cc1cc(C)c(C#N)c(SCC(=O)c2cccs2)n1	28.0	43.7*	21.5	9.2	/	27.1
COCCN(CC(=O)Nc1ccccc1C(F)(F)F)C(=O)/C=C/c1ccc2ccccc2n1	6.4	2.4	-1.6	12.2	7.1	/
CCCc1cc(C(=O)NC2CCCN(Cc3ccccc3F)C2)no1 (centres undefined)	5.4	15.7	2.9	1.2	11.4	/
CCCCCCC(C)NC(=S)Nc1cc(S(=O)(=O)N(C)C)ccc1C (centres undefined)	3.8	40.8*	-13.6	11.1	/	15.9
CC1CCN(S(=O)(=O)c2ccc3ccccc3c2)CC1	33.9	43.8*	31.9	-0.8	-9.7	30.7*
Cc1ccccc1NC(=S)N1CCC(C(=O)c2ccc(F)cc2)CC1	7.8	41.6*	97.2	11.7	10.4	5.9
CCOc1ccc(-c2nc(CSCC(=O)NC3CCCc4ccccc43)c(C)o2)cc1 (centres undefined)	35.5	40.2*	-16.9	35.1	/	24.7
CC(C)CC1Nc2ncnc(N3CCN(c4ccccc4)CC3)c2N(Cc2ccc(Cl)cc2)C1=O (centres undefined)	18.4	14.0	-5.6	4.4	-15.6	/
Cc1ccccc1-n1c(SCC(=O)Nc2ccccc2)nc2nc3c(cc2c1=O)CCCC3	25.0	43.7*	483.9	22.7	1.9	10.1
CCOC(=O)c1c(NC(=O)/C=C/c2ccc(C)o2)sc(C)c1C	14.0	45.8*	5.0	13.0	-15.1	24.5
Cc1ccc(S(=O)(=O)N(C(=O)c2ccncc2)c2ccc(OC(=O)c3ccncc3)c3ccccc23)c(C)c1	45.7	48.0*	13.2	19.4	2.6	32.4*
Cc1sc2nc(SCC(=O)NCCOCCO)nc(N)c2c1C	7.9	3.0	324.6	1.7	10.8	/
COc1cnc(-c2ccccn2)nc1Oc1cccc(C(F)(F)F)c1	37.5	44.1*	-15.9	21.0	0.3	21.8
Nc1nc(-c2ccc3ccccc3c2)cs1	49.9	43.5*	-20.1	35.5	-2.7	10.4
CC(C)C(=O)N(c1cc2sc(=O)oc2c2ccccc12)S(=O)(=O)c1cccs1	22.7	46.7*	-29.4	20.9	-11.5	15.6
CCOC(=O)C1=C(N)Oc2ccc3ccccc3c2C1c1ccc(O)c(OC)c1 (centres undefined)	46.9	40.1*	-9.5	10.7	-42.7	22.6
Cn1c(=N)c(S(=O)(=O)c2ccc(F)cc2)cc2c(=O)n3ccccc3nc21	21.5	15.0	-10.4	-13.2	-4.9	/
CC1CCN(c2nc(Cl)nc(Nc3ccc([N+](=O)[O-])cc3)n2)CC1	40.3	45.6*	-12.8	21.9	98.4*	27.4
SMILES	tim23-1 inh	tim10-1 inh	Mot1-301 SUMO	TIM10 inh	PfHsp90 yeast 2	tim10-1 conf
O=C(CSc1nc2ccccc2c(=O)n1-c1ccc(F)cc1)Nc1ccc2c(c1)CCC2	18.5	41.3*	9.2	20.8	-4.2	18.0
Cc1ccc(SCCNC(=S)Nc2ccc(C)cc2C)cc1	31.7	44.2*	16.0	23.8	-25.2	16.6
CCOC(=O)N1CCN(C2=C(NS(=O)(=O)c3ccc(C)cc3)C(=O)c3ccccc3C2=O)CC1	39.0	48.8*	7.9	4.9	1.1	16.9
COc1ccc(C(=O)Sc2ccc(C)cc2)cc1OC	32.7	24.6	/	39.6	1.0	/
Cc1ccccc1N=Nc1ccc(O)c2ncccc12	/	/	-1.6	/	-33.0	/
N/C(=N\OC(=O)c1ccc(Cl)c(Cl)c1)c1ccccn1	14.5	20.3	-3.2	20.3	-18.4	/
O=C(Nc1ccc(OC(F)F)c(Cl)c1)c1ccccn1	36.8	-2.9	-9.3	20.1	-2.8	/
COc1ccc(C2(C)C(C#N)C(=O)NC(=O)C2C#N)cc1 (centres undefined)	/	/	/	/	-7.4	/
C1=NN(c2ccccc2)C=NN1c1ccccc1	/	/	/	/	-8.8	/
CCOC(=O)c1cc(NC(=O)Nc2ccccc2OC)c(C)nc1C	10.9	41.1*	-17.8	20.2	-1.7	21.6
O=C(/C=C/NNC(=O)c1ccccc1)c1ccccc1	23.9	29.2	-15.3	23.0	38.8	/
COc1ccc(CN(Cc2ccccn2)C(=O)CN2C(=O)COc3ccccc32)cc1	32.3	26.4	3.0	14.1	-6.3	/
COc1ccc(C(CNC(=O)c2ccc(NS(=O)(=O)c3ccc(F)c(C)c3)cc2)N2CCOCC2)cc1 (centres undefined)	-2.6	-14.6	28.9	0.2	-16.4	/
Cc1ccc(-c2csc3nc[nH]c(=O)c23)cc1C	38.9	41.3*	-3.2	21.7	-7.0	27.0
CCN(CC)c1ccc(S(=O)(=O)N2CCOCC2)cc1NC(=O)CN1CCc2ccccc2C1	10.7	49.9*	-11.7	30.6	16.6	9.9
O=C(NCCN1C(=O)S/C(=C/c2cccnc2)C1=O)c1cccs1	43.4	43.6*	-13.1	29.4	11.8	25.5
COc1cc(C(C#N)N2N=C(c3ccccc3)CC2c2ccccc2)ccc1O (centres undefined)	37.0	43.1*	-3.3	21.9	18.9	19.2
Cc1c(CC(=O)N[C@@H](C)C(=O)O)c(=O)oc2cc3oc4c(c3cc12)CCCC4	4.2	5.0	-5.3	7.9	-7.4	/

Source: PubChem
